Screening data from PubChem BioAssay.
This is a sample that favours compounds with a hit; in the whole collection about 3.8% have one here.
Mdm2 MdmX PPI – human Mdm2/MdmX binding inhibition. O15151+Q00987. SaOS-2 split-luciferase Mdm2/MdmX complementation, luminescence. inhibition, % at 8 µM. 330,000 tested, 3% active. AID 485346;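 active = inhibition of at least 50% at 8 µM in the primary screen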
Jurkat NFkB inh – lowers PMA/ionomycin-induced NF-kB signal in Jurkat cells; 330,000 tested, 0.53% active; PMA/ionomycin-induced NF-kB luciferase reporter, luminescence; inhibition, % at 4 µM; in the data active = inhibition above about 50%
Beta cell apopt – beta cell apoptosis inhibition | protection from apoptosis, % (test concentration not listed) | 300,000 tested, 0.8% active | INS-1E cytokine-induced death, ATP luminescence, 48 h; percent of positive-control rescue, neutral wells zero;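 active = Every replicate reaches about 75%, or at least half do and their mean reaches it too, limit read from the data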;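 note: 0% = cytokine-treated negative control wells and 100% = positive control rescue; higher means more ATP so stronger rescue from cytokine killing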
697 NFkB inh – lowers PMA/ionomycin-induced NF-kB signal in 697 B cells. 697 B-cell NF-kB luciferase reporter, 16 h. inhibition, % at 4 µM. 330,000 tested, 0.33% active. AID 435022; in the data active = inhibition above about 35%
A1 inh – inhibitors of the anti-apoptotic protein A1, read as caspase activation | MEF A1-2A-BIM cells, Caspase-Glo 3/7 luminescence, 3 h; percent of clofoctol response, vehicle zero | 330,000 tested, 0.066% active | caspase activation, % (no concentration beside the values);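 active = over half of replicate activation scores above 10%, or exactly half above 10 with the replicate mean above 10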
NTR1 ag – agonists of human neurotensin receptor NTR1 | P30989 | NTR1-U2OS beta-arrestin-GFP spot imaging, agonist mode | activation, % at 20 µM | 330,000 tested, 0.17% active;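 active = activation at or above 40% of the spot to cytoplasm intensity ratio, with at least 20 cells analyzed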;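 note: 0% = DMSO without peptide and 100% = 100 nM NTR1 peptide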
Target sequence (P30989 whole entry, looked up): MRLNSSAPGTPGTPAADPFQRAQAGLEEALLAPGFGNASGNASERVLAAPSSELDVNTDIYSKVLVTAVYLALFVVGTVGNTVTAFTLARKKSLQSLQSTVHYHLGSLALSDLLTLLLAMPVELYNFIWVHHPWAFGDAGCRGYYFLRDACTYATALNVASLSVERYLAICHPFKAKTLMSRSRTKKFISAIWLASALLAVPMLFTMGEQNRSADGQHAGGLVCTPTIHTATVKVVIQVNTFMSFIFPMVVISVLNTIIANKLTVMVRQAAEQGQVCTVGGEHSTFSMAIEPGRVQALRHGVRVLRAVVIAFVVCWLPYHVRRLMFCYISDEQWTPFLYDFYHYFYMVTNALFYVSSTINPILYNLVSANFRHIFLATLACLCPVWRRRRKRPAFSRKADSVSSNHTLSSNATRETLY
Mdm2-MdmX conf – human Mdm2/MdmX binding inhibition, confirmed; shares compounds with Mdm2 MdmX PPI; luminescent assay; inhibition, % at 8 µM; 10,000 tested, 55% active; AID 489028; in the data active = inhibition above about 40%
Full FLuc ctr – full-length luciferase inhibition in Mdm2/MdmX counter-screen. shares compounds with Mdm2 MdmX PPI. SaOS-2 full-length luciferase counterscreen, luminescence. inhibition, % at 8 µM. 6,200 tested, 77% active. AID 504607;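 active = mean inhibition at 8 µM reaching about 37%, which flags the compound as non-specific, limit read from the data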;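 note: p53-null SaOS-2 cells with luciferase driven by a doxycycline-inducible promoter; compound on cells about two nights before reading with doxycycline added after day one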
* marks the source's active call; other numbers are inactive results; ? = inconclusive; / = no result given.

SMILES	Mdm2 MdmX PPI	Jurkat NFkB inh	Beta cell apopt	697 NFkB inh	A1 inh	NTR1 ag	Mdm2-MdmX conf	others
N=c1c2c(-c3ccccc3)c(-c3ccccc3)n(Cc3ccco3)c2ncn1CCO	82*	33	9	-24	0	28	61*	Full FLuc ctr=57*
NC(=NCCc1ccccc1)NC(=O)c1cc(Cl)ccc1O	-8	-13	0	-25	-1	1	/
CCO[C@H]1OC(C(=O)N2CCN(Cc3ccc4c(c3)OCO4)CC2)=C[C@@H](c2cn(C(C)=O)c3ccccc23)[C@@H]1CCCO	-5	18	-4	6	0	1	/
Cc1cc(C)c2nc(NNC(=O)c3ccc(S(=O)(=O)N4CCc5ccccc5C4)cc3)sc2c1	82*	8	87*	-19	0	7	86*	Full FLuc ctr=38*
CN(CC(=O)Nc1ccc(Cl)c(C(F)(F)F)c1)C(=O)C1CC(=O)N(CCc2ccccc2)C1 (centres undefined)	51*	3	/	6	/	0	42*	Full FLuc ctr=61*
CCN1CCN(c2ccc(S(=O)(=O)N3CCCCC3)cc2NC(=O)c2cc3ccccc3o2)CC1	62*	4	5	-22	0	0	23
CCCN(CCC)c1nc(-c2ccccn2)nc2ccccc12	83*	10	135*	-16	1	15	85*	Full FLuc ctr=25
O=C(N/N=C/c1ccc(O)cc1)Nc1cccc2nsnc12	71*	-69	-37	-24	0	11	66*	Full FLuc ctr=62*
O=C(CN1CCC(C(O)(c2ccccc2)c2ccccc2)CC1)Nc1cc(Cl)ccc1Cl	54*	-23	5	-103	-1	5	45*	Full FLuc ctr=86*
CC(C)Cn1c(=O)c(C(=O)Nc2cnccn2)c(O)c2ccccc21	31	1	3	15	0	0	/
NC1=NC[C@@H](CC2CCCCC2)N1CCc1cc(C(F)(F)F)cc(C(F)(F)F)c1	99*	8	109*	-16	1	12	100*	Full FLuc ctr=51*
O=c1cc(-c2ccsc2)oc2cc(-c3ccc4c(c3)OCO4)ccc12	-9	-94	-3	3	2	27	/
CCc1ccc2c(c1)cc(CN(C(=S)Nc1ccccc1C)C1CC1)c1nnnn12	12	-3	-3	11	1	0	/
COc1ccc(S(=O)(=O)N2CCC(C(=O)NCCC(=O)NCc3ccccc3OC)CC2)cc1	14	0	-6	5	0	2	/
Nc1c2nc(-c3ccccc3)[nH]c(=O)c2nc(=O)n1-c1ccccc1	63*	-2	5	0	1	12	12
O=C(N/N=C/c1ccc([N+](=O)[O-])s1)c1ccccc1	37	-1	-1	-6	0	-1	/
Cn1nnnc1Sc1ncnc2scc(-c3cccc4c3sc3ccccc34)c12	100*	-14	3	-114	?	0	67*	Full FLuc ctr=48*
CN(C)S(=O)(=O)c1cccc(NC(=O)CSc2nc3c(cc2C#N)C(=O)CC(C)(C)C3)c1	57*	42	-9	-3	0	0	51*	Full FLuc ctr=52*
O=[N+]([O-])c1cc(S(=O)(=O)C(F)(F)F)ccc1Sc1nc2ccccc2s1	96*	-2	-5	-7	1	-1	10
COc1cc2cc(CCCOC(=O)c3ccc(C#N)cc3)oc(=O)c2cc1OC	7	6	5	3	1	4	/
CCOc1ccc(S(=O)(=O)N(CC)CC)cc1NC(=O)CSCc1c(C)noc1C	-14	-14	5	-18	0	0	/
CN(C)CCCNS(=O)(=O)c1ccc(N2CCC(c3ccc(Cl)cc3)=N2)cc1	100*	23	12	-15	1	14	100*	Full FLuc ctr=2
O=C(NCCCn1ccnc1)c1ccc(S(=O)(=O)N2CCCCCC2)cc1	9	-15	1	-20	0	1	/
CCN1CCN(CCCNC(=O)C2CCCN(c3nc4c(C)cc(C)cc4s3)C2)CC1 (centres undefined)	48	-1	-5	-8	0	2	/
Cc1c(CCC(=O)NCCCCCC(=O)O)c(=O)oc2cc3occ(-c4ccccc4)c3cc12	-29	-17	-6	-20	0	0	/
SMILES	Mdm2 MdmX PPI	Jurkat NFkB inh	Beta cell apopt	697 NFkB inh	A1 inh	NTR1 ag	Mdm2-MdmX conf	others
CC1CCN(CCc2nc3cc(NC(=O)COc4ccc(Cl)cc4)ccc3n2C)CC1	57*	5	/	0	1	0	35
CC(NC(=O)/C(C#N)=C/c1ccc(Cl)c([N+](=O)[O-])c1)c1ccccc1 (centres undefined)	100*	-1	0	3	0	24	67*	Full FLuc ctr=29
Cc1ccccc1N1CCN(CC(=O)Nc2ccccc2C(=O)NC2CC2)CC1	20	18	-7	-4	-1	3	/
COc1ccccc1OC(C)C(=O)N(Cc1ccco1)C1CCS(=O)(=O)C1 (centres undefined)	20	6	0	1	0	2	/
CCN1CCN(c2ccc(Nc3ccnc4ccccc34)cc2)CC1	87*	33	4	-3	1	0	84*	Full FLuc ctr=30
Nc1ccc(CCc2ccc(N)cc2)cc1	3	-13	-2	-9	0	0	/
Cc1cc2ccccn2c1C(=O)c1ccc([N+](=O)[O-])o1	64*	20	-62	33	0	4	26
CC(=O)c1c(C)[nH]c(C(=O)OCC(=O)Nc2cc(S(=O)(=O)N3CCCC3)ccc2Cl)c1C	54*	17	7	-22	-1	0	35
COc1cc(C(=O)Nc2cc3c(cc2N2CCCCC2)n(C)c(=O)n3C)cc(OC)c1OC	78*	2	0	26	3	2	44*	Full FLuc ctr=72*
Cc1ccc(Oc2c(C(N)=O)cc([N+](=O)[O-])cc2[N+](=O)[O-])cc1	95*	6	5	-10	2	2	95*	Full FLuc ctr=52*
O=C(Sc1nnc(-c2ccccc2)o1)N1c2ccccc2Sc2ccccc21	60*	4	/	11	0	6	22
Cc1ccc(Cl)cc1NC(=O)CCC(=O)NCc1ccco1	21	-2	1	1	0	-1	/
FC(F)(F)c1ccc(C2[C@H]3CN(Cc4cccnc4)[C@H](c4ccccc4)C34CC2(c2cccnc2)C4)cc1 (some centres undefined)	45	9	15	14	1	15	/
O=C(O)C1CCN(c2nc(-c3ccccc3)nc3c2oc2ccccc23)CC1	8	7	-3	5	1	4	/
CC[C@@]1(C(=O)OC)N[C@H](CN(C)C(=O)Nc2ccc(F)cc2)[C@@H]2C(=O)N(C)C(=O)[C@@H]21	22	-8	-8	2	1	-4	/
O=S(=O)(NCc1cccs1)c1ccc(Br)cc1	0	4	/	11	0	1	/
